Reference: publication PMC7862700, “An all-to-all approach to the identification of sequence-specific readers for epigenetic DNA modifications on cytosine”

Assays:
Experiment in all cases: DAPPL (digital affinity profiling via proximity ligation, sequencing); 10 mM Tris-HCl pH 7.5, 50 mM NaCl, 1 mM DTT, 4% glycerol, room temperature, 30 min; GST-TFs on glutathione beads, 16-mer random dsDNA library, 0.1% formaldehyde crosslink after washing; high values mean tight binding
Settings in all cases: protein: recombinant; tags: N-terminal GST; dsDNA, one strand shown
FLI1 = target: T1, FLI1 (Homo sapiens, UniProt Q01543 1-452)
T1 sequence: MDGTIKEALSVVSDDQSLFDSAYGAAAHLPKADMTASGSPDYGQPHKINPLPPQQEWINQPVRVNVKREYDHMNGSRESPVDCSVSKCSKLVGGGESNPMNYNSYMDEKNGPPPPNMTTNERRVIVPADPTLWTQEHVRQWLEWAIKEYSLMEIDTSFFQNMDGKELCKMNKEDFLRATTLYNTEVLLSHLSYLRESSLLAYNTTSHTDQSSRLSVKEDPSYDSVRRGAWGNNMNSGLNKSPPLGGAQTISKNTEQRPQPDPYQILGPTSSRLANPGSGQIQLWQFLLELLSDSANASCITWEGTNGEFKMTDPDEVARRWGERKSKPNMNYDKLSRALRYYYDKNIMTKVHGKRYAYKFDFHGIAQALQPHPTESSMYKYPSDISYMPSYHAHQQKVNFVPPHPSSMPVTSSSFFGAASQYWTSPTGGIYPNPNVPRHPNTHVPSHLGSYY
Outline: (§1)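 Human transcription factors fused to GST were expressed in yeast, captured on glutathione beads, given DNA barcodes and pooled with a GST-only negative control. Pools were incubated with 200 nmole of a 16-mer random double-stranded DNA library in Tris/NaCl/DTT/glycerol buffer at room temperature for 30 min. They were then washed, crosslinked with 0.1% formaldehyde, proximity-ligated (BsaI/T4 ligase, 1 h, 37 °C), PCR-amplified and sequenced on an Illumina NextSeq500. Binding signal is each 6-mer's read frequency for a factor divided by its frequency for the GST control.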

ELK1 = target: T2, ELK1 (Homo sapiens, UniProt P19419 1-428)
T2 sequence: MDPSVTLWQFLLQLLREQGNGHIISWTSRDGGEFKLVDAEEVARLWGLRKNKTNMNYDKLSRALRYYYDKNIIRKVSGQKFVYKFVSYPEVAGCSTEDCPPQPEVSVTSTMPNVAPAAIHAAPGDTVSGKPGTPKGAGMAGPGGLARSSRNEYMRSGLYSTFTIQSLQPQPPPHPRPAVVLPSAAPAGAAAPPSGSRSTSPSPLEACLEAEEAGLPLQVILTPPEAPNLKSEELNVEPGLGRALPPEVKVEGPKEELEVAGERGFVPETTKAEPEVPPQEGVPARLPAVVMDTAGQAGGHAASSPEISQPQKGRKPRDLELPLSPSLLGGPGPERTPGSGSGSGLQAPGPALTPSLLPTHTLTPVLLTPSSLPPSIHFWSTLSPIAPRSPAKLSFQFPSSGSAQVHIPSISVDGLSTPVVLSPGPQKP
Outline: as §1

GABPA = target: T3, GABPA (Homo sapiens, UniProt Q06546 1-454)
T3 sequence: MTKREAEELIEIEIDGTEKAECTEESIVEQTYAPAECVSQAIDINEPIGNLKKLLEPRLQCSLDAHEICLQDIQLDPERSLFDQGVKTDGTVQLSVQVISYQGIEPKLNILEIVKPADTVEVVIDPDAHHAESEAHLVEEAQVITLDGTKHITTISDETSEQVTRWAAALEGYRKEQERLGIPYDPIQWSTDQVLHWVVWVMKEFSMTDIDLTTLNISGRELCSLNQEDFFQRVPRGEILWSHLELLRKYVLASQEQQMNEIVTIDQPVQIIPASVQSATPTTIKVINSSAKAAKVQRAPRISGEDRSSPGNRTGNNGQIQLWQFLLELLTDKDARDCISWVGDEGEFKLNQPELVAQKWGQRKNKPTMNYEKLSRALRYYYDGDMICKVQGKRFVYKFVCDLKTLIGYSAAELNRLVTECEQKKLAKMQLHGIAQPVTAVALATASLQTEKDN
Outline: as §1

ERG = target: T4, ERG (Homo sapiens, UniProt P11308 1-479)
T4 sequence: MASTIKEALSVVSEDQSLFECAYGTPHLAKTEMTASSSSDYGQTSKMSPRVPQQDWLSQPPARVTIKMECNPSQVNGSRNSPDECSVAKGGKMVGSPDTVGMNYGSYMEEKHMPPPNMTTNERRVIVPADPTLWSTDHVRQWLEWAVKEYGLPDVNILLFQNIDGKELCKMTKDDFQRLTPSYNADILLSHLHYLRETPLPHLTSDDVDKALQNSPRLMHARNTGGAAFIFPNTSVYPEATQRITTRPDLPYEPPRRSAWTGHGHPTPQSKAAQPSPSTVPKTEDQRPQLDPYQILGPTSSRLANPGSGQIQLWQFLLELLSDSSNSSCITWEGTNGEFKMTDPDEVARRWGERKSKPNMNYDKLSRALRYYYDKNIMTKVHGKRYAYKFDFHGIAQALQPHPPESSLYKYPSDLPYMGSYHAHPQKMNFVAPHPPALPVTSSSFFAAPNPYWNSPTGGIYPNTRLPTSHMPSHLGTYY
Outline: as §1

ELF1 = ELF1 (Homo sapiens, UniProt P32519 1-619)
ELF1, sequence (P32519 whole entry): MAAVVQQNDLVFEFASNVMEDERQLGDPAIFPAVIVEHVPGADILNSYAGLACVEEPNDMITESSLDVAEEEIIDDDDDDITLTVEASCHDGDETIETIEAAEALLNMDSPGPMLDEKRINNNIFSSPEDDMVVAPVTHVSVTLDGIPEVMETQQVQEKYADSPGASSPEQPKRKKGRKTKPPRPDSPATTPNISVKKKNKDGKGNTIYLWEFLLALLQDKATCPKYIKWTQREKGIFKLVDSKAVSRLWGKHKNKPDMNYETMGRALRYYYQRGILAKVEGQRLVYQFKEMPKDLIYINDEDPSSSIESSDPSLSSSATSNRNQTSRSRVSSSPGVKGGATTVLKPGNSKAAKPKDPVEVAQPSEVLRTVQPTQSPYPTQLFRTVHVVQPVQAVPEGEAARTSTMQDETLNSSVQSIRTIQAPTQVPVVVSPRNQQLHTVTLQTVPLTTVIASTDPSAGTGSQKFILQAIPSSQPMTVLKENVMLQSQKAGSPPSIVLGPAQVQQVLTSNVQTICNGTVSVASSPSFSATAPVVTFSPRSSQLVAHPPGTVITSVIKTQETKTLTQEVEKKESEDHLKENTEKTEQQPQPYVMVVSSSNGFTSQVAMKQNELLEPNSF
Outline: as §1

EHF = target: T5, EHF (Homo sapiens, UniProt Q9NZC4 1-300)
T5 sequence: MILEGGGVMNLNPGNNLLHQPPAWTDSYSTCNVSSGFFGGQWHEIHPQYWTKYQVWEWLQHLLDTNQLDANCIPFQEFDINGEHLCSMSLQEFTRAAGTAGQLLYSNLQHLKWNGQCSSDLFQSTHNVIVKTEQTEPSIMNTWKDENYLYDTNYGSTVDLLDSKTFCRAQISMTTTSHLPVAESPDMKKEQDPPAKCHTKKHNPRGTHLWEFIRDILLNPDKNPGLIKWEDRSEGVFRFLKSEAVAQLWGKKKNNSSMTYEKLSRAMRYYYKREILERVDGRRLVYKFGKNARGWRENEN
Outline: as §1

SPI1 = SPI1 (Homo sapiens, UniProt P17947 1-270)
Outline: as §1

SPIB = SPIB (Homo sapiens, UniProt Q01892 1-262)
SPIB, sequence (Q01892 whole entry): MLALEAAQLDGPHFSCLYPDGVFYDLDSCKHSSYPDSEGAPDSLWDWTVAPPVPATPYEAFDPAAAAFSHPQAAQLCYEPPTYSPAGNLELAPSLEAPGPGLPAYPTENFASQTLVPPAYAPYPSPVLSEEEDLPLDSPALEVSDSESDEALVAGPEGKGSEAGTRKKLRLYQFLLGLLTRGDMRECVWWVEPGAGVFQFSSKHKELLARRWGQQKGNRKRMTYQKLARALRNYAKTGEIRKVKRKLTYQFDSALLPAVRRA
Outline: as §1

ELK3 = target: T6, ELK3 (Homo sapiens, UniProt P41970 1-407)
T6 sequence: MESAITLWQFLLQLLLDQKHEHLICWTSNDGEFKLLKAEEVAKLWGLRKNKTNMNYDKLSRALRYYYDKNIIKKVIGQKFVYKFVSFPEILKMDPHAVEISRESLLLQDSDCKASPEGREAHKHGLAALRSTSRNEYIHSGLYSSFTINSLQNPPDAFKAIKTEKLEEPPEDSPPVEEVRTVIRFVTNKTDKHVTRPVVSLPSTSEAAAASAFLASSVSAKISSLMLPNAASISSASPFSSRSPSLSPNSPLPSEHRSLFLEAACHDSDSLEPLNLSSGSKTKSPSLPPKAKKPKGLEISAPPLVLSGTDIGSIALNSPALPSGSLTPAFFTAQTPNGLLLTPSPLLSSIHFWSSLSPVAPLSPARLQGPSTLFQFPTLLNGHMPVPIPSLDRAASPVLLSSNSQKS
Outline: as §1

Sequence	binding signal (FLI1)	binding signal (ELK1)	binding signal (GABPA)	binding signal (ERG)	binding signal (ELF1)	binding signal (EHF)	binding signal (SPI1)	binding signal (SPIB)	binding signal (ELK3)
TGCCGA	1.07 fold enrichment (6-mer frequency, TF over GST control)	1.25 fold enrichment (6-mer frequency, TF over GST control)	1.21 fold enrichment (6-mer frequency, TF over GST control)	1.1 fold enrichment (6-mer frequency, TF over GST control)	1.03 fold enrichment (6-mer frequency, TF over GST control)	1.24 fold enrichment (6-mer frequency, TF over GST control)	1.2 fold enrichment (6-mer frequency, TF over GST control)	1.18 fold enrichment (6-mer frequency, TF over GST control)	1.1 fold enrichment (6-mer frequency, TF over GST control)
TTAAGT	1.06 fold enrichment (6-mer frequency, TF over GST control)	1.3 fold enrichment (6-mer frequency, TF over GST control)	1.16 fold enrichment (6-mer frequency, TF over GST control)	1.17 fold enrichment (6-mer frequency, TF over GST control)	1.19 fold enrichment (6-mer frequency, TF over GST control)	1.15 fold enrichment (6-mer frequency, TF over GST control)	1.06 fold enrichment (6-mer frequency, TF over GST control)	1.2 fold enrichment (6-mer frequency, TF over GST control)	1.23 fold enrichment (6-mer frequency, TF over GST control)
AGCCCT	1.03 fold enrichment (6-mer frequency, TF over GST control)	1.14 fold enrichment (6-mer frequency, TF over GST control)	1.11 fold enrichment (6-mer frequency, TF over GST control)	1.09 fold enrichment (6-mer frequency, TF over GST control)	1.07 fold enrichment (6-mer frequency, TF over GST control)	1.18 fold enrichment (6-mer frequency, TF over GST control)	1.09 fold enrichment (6-mer frequency, TF over GST control)	1.14 fold enrichment (6-mer frequency, TF over GST control)	1.07 fold enrichment (6-mer frequency, TF over GST control)
ACTTGG	1.34 fold enrichment (6-mer frequency, TF over GST control)	1.19 fold enrichment (6-mer frequency, TF over GST control)	1.15 fold enrichment (6-mer frequency, TF over GST control)	1.16 fold enrichment (6-mer frequency, TF over GST control)	1.34 fold enrichment (6-mer frequency, TF over GST control)	1.1 fold enrichment (6-mer frequency, TF over GST control)	1.21 fold enrichment (6-mer frequency, TF over GST control)	1.25 fold enrichment (6-mer frequency, TF over GST control)	1.29 fold enrichment (6-mer frequency, TF over GST control)
TCGATA	1.17 fold enrichment (6-mer frequency, TF over GST control)	1.03 fold enrichment (6-mer frequency, TF over GST control)	1.08 fold enrichment (6-mer frequency, TF over GST control)	1.1 fold enrichment (6-mer frequency, TF over GST control)	1.11 fold enrichment (6-mer frequency, TF over GST control)	1.12 fold enrichment (6-mer frequency, TF over GST control)	1.12 fold enrichment (6-mer frequency, TF over GST control)	1.03 fold enrichment (6-mer frequency, TF over GST control)	1.06 fold enrichment (6-mer frequency, TF over GST control)
GCTTAT	1.33 fold enrichment (6-mer frequency, TF over GST control)	1.21 fold enrichment (6-mer frequency, TF over GST control)	1.28 fold enrichment (6-mer frequency, TF over GST control)	1.18 fold enrichment (6-mer frequency, TF over GST control)	1.28 fold enrichment (6-mer frequency, TF over GST control)	1.12 fold enrichment (6-mer frequency, TF over GST control)	1.3 fold enrichment (6-mer frequency, TF over GST control)	1.31 fold enrichment (6-mer frequency, TF over GST control)	1.16 fold enrichment (6-mer frequency, TF over GST control)
CCTCGC	1.53 fold enrichment (6-mer frequency, TF over GST control)	1.54 fold enrichment (6-mer frequency, TF over GST control)	1.43 fold enrichment (6-mer frequency, TF over GST control)	1.5 fold enrichment (6-mer frequency, TF over GST control)	1.37 fold enrichment (6-mer frequency, TF over GST control)	1.42 fold enrichment (6-mer frequency, TF over GST control)	1.39 fold enrichment (6-mer frequency, TF over GST control)	1.42 fold enrichment (6-mer frequency, TF over GST control)	1.26 fold enrichment (6-mer frequency, TF over GST control)
CCGGCA	1.38 fold enrichment (6-mer frequency, TF over GST control)	1.37 fold enrichment (6-mer frequency, TF over GST control)	1.39 fold enrichment (6-mer frequency, TF over GST control)	1.53 fold enrichment (6-mer frequency, TF over GST control)	1.29 fold enrichment (6-mer frequency, TF over GST control)	1.4 fold enrichment (6-mer frequency, TF over GST control)	1.44 fold enrichment (6-mer frequency, TF over GST control)	1.53 fold enrichment (6-mer frequency, TF over GST control)	1.5 fold enrichment (6-mer frequency, TF over GST control)
